Only some compounds are listed: those with a hit (about 7.1% of all), similar ones and a draw of the others.
MCF10A rerep = induces DNA re-replication in MCF 10a normal breast cells; MCF 10A DNA re-replication, Hoechst nuclear intensity, 48 h; 2.9% of 350,000 active; Potency, µM (titrated, usually from 46.1 µM), without a hit: top-dose activity, positive = re-replication, hits mostly activators; also: potency is read from the fitted curve at half-maximal effect; % of control where 0% means no effect; nearly all actives have a fitted effect of over 50% in size
ATXN2 expr inh = reduces ATXN2 reporter expression in HEK-293 cells; HEK-293 ATXN2-luciferase reporter, luminescence, 24 h; Potency, µM (titrated, usually from 57 µM), for inactives: at the highest dose activity change, negative = inhibition, usual class: inhibitors; 0.72% of 360,000 active; AID 1745845; also: potency is read from the fitted curve at half-maximal effect; % is scaled to controls: 0 for no effect and ±100 for the full control effect; nearly all actives have a fitted effect of over 55% in size
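ATXN2-luciferase reporter cells (luciferase flanked by upstream and downstream ATXN2 gene portions) were treated 24 h at 37 °C with compounds at up to 57 uM. SteadyGlo luminescence gave expression; GF-AFC fluorescence gave viability.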
S2 tox = viability counter-screen for ATXN expression inhibitors | Potency, µM (highest dose often 56.7 µM), actives largely listed as cytotoxic | S2 cells (HEK-293 line with an ATXN2-luciferase reporter) viability, CellTiter-Fluor protease fluorescence, 24 h | 0.49% of 400,000 active; also: potency is read from the fitted curve at half-maximal effect; nearly all actives have a fitted effect of over 40% in size
IL1B secr inh = inflammasome signaling inhibition, IL-1 beta readout; activity change, % at 57.5 µM; THP-1 LPS/ATP IL-1B secretion, AlphaLISA, 16 h; stronger effect = lower value; 4.7% of 360,000 active; in the data active = activity change below about -50%; inconclusive = mostly about -30% to -49%; also: % is scaled to controls: 0 for no effect and ±100 for the full control effect
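THP-1 cells pretreated 1 hr with compounds (up to 57.5 uM final), then stimulated with LPS (250 ng/mL final) plus ATP (1.25 mM final); secreted IL-1B measured by AlphaLISA after 16 hr, decreased signal indicating inhibition.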
SW480 rereplic = DNA re-replication induction in SW480 cells; Potency, µM (doses to about 46.1 µM), without a hit: top-dose re-replication activation, most hits filed as activators; 1.8% of 340,000 active; AID 624297; SW480 DNA re-replication, Hoechst DNA content imaging, 48 h; also: potency is read from the fitted curve at half-maximal effect; % of control where 0% means no effect; nearly all actives have a fitted effect of over 55% in size
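250 cells/well; 23 nL cpd via pin tool; 48 hr, 37 C, 5% CO2; Hoechst 40 min; imager read of total nuclear intensity, ex 405/em 500-530 nm.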
PINK1 modulator = modulators of PINK1 expression. 0.2% of 410,000 active. Potency, µM (doses to about 76.6 µM), inactives show top-dose activation (PINK1 increase), hits mostly activators. PINK1 immunofluorescence, high-content cytometry, 24 h; active = well fitted activation curve with a large enough effect; inconclusive = small, poorly fitted or top-dose-only effect; cell line not stated here; also: potency is read from the fitted curve at half-maximal effect; % of control where 0% means no effect; nearly all actives have a fitted effect of over 65% in size
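Stable cell line, 250 cells/well, 12 h attachment; compounds pinned at 5 concentrations, 24 h; CCCP control. Fixed with nuclear dye, primary antibodies 12 h at 10 degrees C, secondary plus cell stain; laser-scanning cytometer read.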
* marks the source's active call; other numbers are inactive results; ! = not active in a repeat; [ ] = another dose, or the depositor's remark. Unless noted, calls follow the shape of the dose curve; as a rule, active = well fitted curve in the direction sought with a large enough effect; inconclusive = small, poorly fitted or top-dose-only effect, or another doubt; inactive = no such curve, though single readings can be large; an effect the other way counts as inactive or inconclusive.

Screening COc1cc(CNCCc2ccccc2)cc(Cl)c1OCc1ccccc1 returned MCF10A rerep 23.1µM*, ATXN2 expr inh inconclusive, S2 tox inconclusive, IL1B secr inh -103.9*, SW480 rereplic inconclusive and PINK1 modulator -2.8%.
CCC1(O)CC2CN(CCc3c([nH]c4ccccc34)C(C(=O)OC)(c3cc4c(cc3OC)N(C=O)C3C(O)(C(=O)OC)C(OC(C)=O)C5(CC)C=CCN6CCC43C65)C2)C1 (configuration not stated) was read as MCF10A rerep inconclusive, ATXN2 expr inh -4.5%, S2 tox inconclusive, IL1B secr inh 25.5, SW480 rereplic 0.164µM* and PINK1 modulator 21.4%.
Screening Cc1ccc(NC(=O)Cn2c(O)c(N=NC(=O)c3cc4ccccc4cc3O)c3ccccc32)cc1 returned MCF10A rerep inconclusive, ATXN2 expr inh inconclusive, IL1B secr inh -94.7*, SW480 rereplic inconclusive and PINK1 modulator -4.4%.
Cc1ccc(C)c(NC(=S)NCCc2ccc(F)cc2)c1 was read as MCF10A rerep inconclusive, S2 tox inactive, IL1B secr inh -66.8*, SW480 rereplic inconclusive and PINK1 modulator 0.2%.
`O=C(CCCN1C(=O)S/C(=C/C=C/c2ccccc2)C1=O)Nc1ccc(C(=O)O)cc1` gave MCF10A rerep 0.8%, ATXN2 expr inh 0.9%, S2 tox inactive, IL1B secr inh -8.9, SW480 rereplic -5.8% and PINK1 modulator -1.2%.
O=C(Nc1nc2ccc(F)cc2s1)c1ccc([N+](=O)[O-])o1 was read as S2 tox inconclusive, IL1B secr inh -100.7* and PINK1 modulator 2.9%.
`Cc1cccc(N=c2oc3cc(O)ccc3cc2C(N)=O)c1` gave MCF10A rerep inconclusive, ATXN2 expr inh 6.1%, IL1B secr inh -19.4, SW480 rereplic inconclusive and PINK1 modulator 4.2%.
`COc1ccccc1NC(=O)CN1C(=O)C2(SCC(=O)N2c2ccc(C)c(C)c2)c2ccccc21` (configuration not stated) gave ATXN2 expr inh inconclusive, S2 tox inconclusive and PINK1 modulator -5.3%.
`CCOC(=O)c1c(NC(=S)N2CCCCC2)sc2c1CCN(C(=O)OCC)C2` gave MCF10A rerep 20.6µM*, ATXN2 expr inh inconclusive, S2 tox inactive, SW480 rereplic -44.3% and PINK1 modulator 10.3%.
CC(=O)Nc1cccc(-c2cc(-c3c(Cl)cccc3Cl)no2)c1 was read as MCF10A rerep inconclusive, ATXN2 expr inh -32.5%, S2 tox inactive, IL1B secr inh inconclusive, SW480 rereplic -0.7% and PINK1 modulator 0.6%.
Brc1cc2c(cc1/C=N/Nc1nc3ccccc3s1)OCO2 was read as MCF10A rerep 12.6µM*, ATXN2 expr inh 6.6%, S2 tox inconclusive, IL1B secr inh 7.2, SW480 rereplic inconclusive and PINK1 modulator inconclusive.
For Cc1cc(C(=O)OCC(=O)NC2CCCC2)c2ccccc2n1 the results were MCF10A rerep 4.3%, ATXN2 expr inh -2.6%, S2 tox inactive, IL1B secr inh 3.8, SW480 rereplic -15.8% and PINK1 modulator -2.0%.
Screening NS(=O)(=O)c1ccc(NC(=O)/C=C/c2cccs2)cc1 returned MCF10A rerep -1.7%, ATXN2 expr inh 26.9%, S2 tox inactive, IL1B secr inh 16.8, SW480 rereplic 23.1µM* and PINK1 modulator 8.1%.
Screening CCn1cnc2cc(NCc3ccc(Cl)cc3)ccc21 returned MCF10A rerep 10.2%, ATXN2 expr inh 46.3%, S2 tox inactive, IL1B secr inh inconclusive, SW480 rereplic 0.2% and PINK1 modulator -0.2%.
Screening CC(=O)c1ccc(NC(=O)c2ccc(-c3nc(COc4ccc(C)cc4)c(C)o3)cc2)cc1 returned ATXN2 expr inh 2.4%, S2 tox inactive and PINK1 modulator 2.7%.
Screening Cc1ccc(-c2c[n+](Cc3ccc(Cl)c(Cl)c3)c3n2CCC3)cc1 returned MCF10A rerep inconclusive, ATXN2 expr inh -22.2%, S2 tox inactive, IL1B secr inh -79.0*, SW480 rereplic 60.4% and PINK1 modulator inconclusive.
Screening O=C(Cc1ccccc1)Nc1c(C(=O)Nc2ccccc2F)oc2ccccc12 returned ATXN2 expr inh -6.0%, S2 tox inactive and PINK1 modulator 5.5%.
For COc1ccc(Cn2c(=O)c3oc4ccccc4c3n(Cc3ccccc3)c2=O)cc1 the results were PINK1 modulator -0.5%.
Screening CCCN1CCc2c(sc3nc(SCC)n(-c4ccc(OC)cc4)c(=O)c23)C1 returned MCF10A rerep 20.6µM*, ATXN2 expr inh 12.3%, S2 tox inactive, IL1B secr inh 1.3, SW480 rereplic 12.4% and PINK1 modulator 8.1%.
`Cc1cccn2c(=O)c3cc(C(=O)NCCc4ccccc4)c(=N)n(CC4CCCO4)c3nc12` (configuration not stated) gave MCF10A rerep inconclusive, ATXN2 expr inh -17.8%, S2 tox inactive, IL1B secr inh 16.6, SW480 rereplic -5.1% and PINK1 modulator 1.1%.
C(=N\Nc1nc2ccccc2s1)/c1ccc2c(c1)OCO2 was read as MCF10A rerep 20.1%, ATXN2 expr inh 24.5%, S2 tox inactive, IL1B secr inh -18.8, SW480 rereplic -4.4% and PINK1 modulator 10.1%.
Screening COc1cc2c(=O)c(S(=O)(=O)c3ccc(C)cc3)cn(Cc3cccc(C)c3)c2cc1OC returned ATXN2 expr inh -30.7%, S2 tox inactive and PINK1 modulator 2.6%.
For CC1(C)CC(=O)c2c(O)cc(OCC(=O)N3CCN(c4ccc(F)cc4)CC3)cc2O1 the results were MCF10A rerep 1.1%, ATXN2 expr inh -24.5%, S2 tox inactive, IL1B secr inh -54.8*, SW480 rereplic 6.7% and PINK1 modulator 0.2%.
For COc1ccccc1NC(=O)C1C2C=CC(C2)C1C(=O)NCc1cccnc1 (configuration not stated) the results were MCF10A rerep 4.61µM*, ATXN2 expr inh -15.3%, S2 tox inactive, IL1B secr inh 0.0, SW480 rereplic -13.5% and PINK1 modulator 4.2%.
For Cc1ccc(CN2CCN(CCCn3cnc4c(OCc5ccccc5)ncnc43)CC2)cc1 the results were MCF10A rerep -8.1%, ATXN2 expr inh inconclusive, S2 tox inconclusive, IL1B secr inh -53.7*, SW480 rereplic inconclusive and PINK1 modulator -0.7%.
For COc1cc2ncnc(NCc3cccs3)c2cc1OC the results were MCF10A rerep 2.59µM*, ATXN2 expr inh 29.5%, S2 tox inactive, IL1B secr inh -6.2, SW480 rereplic -23.9% and PINK1 modulator 1.3%.
COC(=O)c1ccc(CN2CCC3(CCC(CNC(=O)c4ccccc4)O3)CC2)cc1 (configuration not stated) was read as S2 tox inactive and PINK1 modulator 0.6%.
Screening COc1ccc(C(=O)C[n+]2cc(-c3ccc(OC)cc3)n3c2CCCC3)cc1 returned MCF10A rerep 6.6%, ATXN2 expr inh -17.7%, S2 tox inconclusive, IL1B secr inh -11.8, SW480 rereplic inconclusive and PINK1 modulator 2.0%.
For Cc1cccc(CSc2nc(=O)c3c(n2C)NC(=O)CC3c2cc(F)cc(F)c2)c1 (configuration not stated) the results were ATXN2 expr inh 10.8%, S2 tox inactive and PINK1 modulator 0.2%.
`Nc1nc(N)c(S(=O)(=O)c2ccccc2)c(Nc2ccc(Br)cc2)n1` gave ATXN2 expr inh -11.3%, S2 tox inactive and PINK1 modulator 1.4%.
For CN(C)CCNc1ccc(CO)c2sc3ccc(O)cc3c(=O)c12 the results were MCF10A rerep 21.3%, ATXN2 expr inh 2.67µM*, S2 tox 18.9µM*, IL1B secr inh -100.4*, SW480 rereplic 15.4% and PINK1 modulator -7.2%.

Bioassay records from PubChem BioAssay.
